Results as given in patent publication US10344301, “Mutants of the bacteriophage lambda integrase” (AGENCY FOR SCIENCE, TECHNOLOGY AND RESEARCH).

B1: attH4X ; attP4X (dsDNA ; dsDNA)
DNA 1: ACGCTTTATTTCATTAAGTTG
DNA 2: CAACTTAATGAAATAAAGCGT
DNA 3: CAGCTTTATTTCATTAAGTTG
DNA 4: CAACTTAATGAAATAAAGCTG
B2: attB ; attP (dsDNA ; dsDNA)
DNA 1: CTGCTTTTTTATACTAACTTG
DNA 2: CAAGTTAGTATAAAAAAGCAG
DNA 3: CAGCTTTTTTATACTAAGTTG
DNA 4: CAACTTAGTATAAAAAAGCTG
B3: attH ; attPH (dsDNA ; dsDNA)
DNA 1: CTGCTTTCTTATACCAAGTGG
DNA 2: CCACTTGGTATAAGAAAGCAG
DNA 3: CAGCTTTCTTATACCAAGTTG
DNA 4: CAACTTGGTATAAGAAAGCTG

Molecular target: T1, I43F C2 integrase (Bacteriophage lambda, UniProt P03700 SEQ:1-356, I43F)
T1 sequence: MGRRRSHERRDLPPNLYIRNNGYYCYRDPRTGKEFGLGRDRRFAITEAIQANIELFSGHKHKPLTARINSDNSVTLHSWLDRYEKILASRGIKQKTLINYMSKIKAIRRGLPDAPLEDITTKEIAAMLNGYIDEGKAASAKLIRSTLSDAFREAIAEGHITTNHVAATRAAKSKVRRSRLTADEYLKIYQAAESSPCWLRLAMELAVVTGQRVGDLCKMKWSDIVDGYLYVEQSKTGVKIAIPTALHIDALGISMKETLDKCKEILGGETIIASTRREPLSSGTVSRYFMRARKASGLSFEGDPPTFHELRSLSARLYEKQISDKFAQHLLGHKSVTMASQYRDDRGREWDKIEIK
Experiment: IVT; E319G removed from C3
Conditions: tags: PURExpress IVT

| Binder | binding signal [fold reduced vs C3] |
| --- | --- |
| B1 | ~3 |
| B2 | ~3 |
| B3 | ~3 |
